# ELG1 repair inh: inhibitors of ELG1-dependent DNA repair in HEK293T cells. HEK293T ELG1-luciferase reporter, luminescence, 16 h; DNA damage induced by 5-fluorouridine. Potency, µM (top dose mostly 46.1 µM), for the others: at the highest dose activity change, negative = inhibition, actives largely listed as inhibitors. 330,000 compounds, 2.3% hits. AID 504467; note: potency is the fitted concentration of half-maximal effect; nearly all actives have a fitted effect of over 55% in size
#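 In this reporter screen, reduction of luminescence relative to DMSO vehicle indicated activity. Compounds and 5-fluorouridine were added together to 2,000 cells per well, incubated for 16 hr at 37 °C, then developed with ONE-Glo.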
# FBPA coupling cs: inhibits coupling enzyme system, counter-screen for aldolase hits; coupling enzyme system counterscreen, AmpLite Red fluorescence; activity change, negative = inhibition, % at 58.2 µM, hits read low; 290,000 compounds, 0.67% hits; in the data active = activity change below about -30%
#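 First, compound is pin-transferred into glyceraldehyde-3-phosphate coupling-enzyme reagent at 57.5 uM final and held 10 min at RT. Next, substrate, coupling system and AmpLite Red are added. After 20 min RT, fluorescence (525/598 nm) is read.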
# RORgamma inh: ROR gamma (mouse) transcription inhibition; P51450; Drosophila S2 Gal4-RORgamma UAS-luciferase reporter, 20 h; Potency, µM (top dose mostly 53.6 µM), for inactives: at the highest dose activity change, negative = inhibition, most hits filed as inhibitors; 310,000 compounds, 5.4% hits; AID 2551; note: potency is the fitted concentration of half-maximal effect; nearly all actives have a fitted effect of over 60% in size
#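 Drosophila S2 cells stably expressing Gal4-DBD/mouse RORγ fusion under metallothionein promoter plus UAS-luciferase; compound 1 h, then 700 uM CuSO4 induction for 20 h at ambient temperature; inhibition read as reduced luminescence.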
# Gal4-VP16 FLuc: counter-screen for ROR gamma inhibitors: Gal4-VP16 reporter; Drosophila S2 Gal4-VP16 UAS-luciferase, luminescence, 20 h; Potency, µM (doses to about 53.6 µM), without a hit: at the top dose activity, negative = inhibition, most hits filed as inhibitors; 310,000 compounds, 3.5% hits; AID 2546;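 note: Gal4-VP16 expression switched on by copper sulfate through the metallothionein promoter; potency is the fitted concentration of half-maximal effect; nearly all actives have a fitted effect of over 50% in size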
# TSHR antag: blocks TSH signaling through the human TSH receptor; 330,000 compounds, 0.2% hits; activity change, negative = inhibition, % at 11.5 µM; P16473; TSHR-expressing cells, TSH-stimulated cAMP HTRF, 2 h; stronger effect = lower value;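 active = activity change below a set negative limit, meaning inhibition stronger than a set level, cut at about -70% in these data; inconclusive = activity change between two set negative limits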
# Target sequence (P16473 whole entry, looked up): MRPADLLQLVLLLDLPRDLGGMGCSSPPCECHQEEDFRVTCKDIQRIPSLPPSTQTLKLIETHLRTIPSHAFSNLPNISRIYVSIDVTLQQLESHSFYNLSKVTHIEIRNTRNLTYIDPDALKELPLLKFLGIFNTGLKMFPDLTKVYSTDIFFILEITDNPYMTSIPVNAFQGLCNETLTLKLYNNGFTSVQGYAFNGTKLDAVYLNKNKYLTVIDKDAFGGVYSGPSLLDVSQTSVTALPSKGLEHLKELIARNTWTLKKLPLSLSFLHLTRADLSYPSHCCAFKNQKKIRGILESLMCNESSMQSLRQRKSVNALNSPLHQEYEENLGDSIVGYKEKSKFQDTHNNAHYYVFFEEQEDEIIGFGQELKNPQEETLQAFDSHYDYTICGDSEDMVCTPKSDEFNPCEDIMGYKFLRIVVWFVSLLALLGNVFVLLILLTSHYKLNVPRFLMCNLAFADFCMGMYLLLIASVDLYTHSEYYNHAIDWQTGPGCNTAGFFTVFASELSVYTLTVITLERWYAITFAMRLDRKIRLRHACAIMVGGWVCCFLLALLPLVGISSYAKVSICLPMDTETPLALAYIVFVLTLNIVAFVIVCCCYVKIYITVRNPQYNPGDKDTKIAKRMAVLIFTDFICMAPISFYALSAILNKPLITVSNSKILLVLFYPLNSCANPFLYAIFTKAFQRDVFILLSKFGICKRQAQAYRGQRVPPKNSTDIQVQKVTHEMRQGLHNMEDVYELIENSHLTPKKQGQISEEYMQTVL
#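 Cell-based HTRF cAMP assay; TSHR cells + compound, TSH EC80 (4nM final), 2 h, 37 deg C. Lysis with anti-cAMP cryptate and cAMP-d2, 30 min RT, read 665/620 nm.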
# Numbers without * were called inactive; ? = inconclusive; / = not tested or not shown; [ ] = another dose, or the depositor's remark. A selection: hits, their analogues and other compounds. The true share with any hit is near 8%. Unless noted, calls come from the whole dose curve; as a rule, active = well fitted curve in the direction sought with a large enough effect; inconclusive = small, poorly fitted or top-dose-only effect, or another doubt; inactive = no such curve, though single readings can be large; an effect the other way counts as inactive or inconclusive. % is set by controls: 0 for no effect and ±100 for the full control effect.
SMILES,ELG1 repair inh,FBPA coupling cs,RORgamma inh,Gal4-VP16 FLuc,TSHR antag
C/C=C/c1ccc(OCC(=O)N(CCOC)c2c(N)n(CCCC)c(=O)[nH]c2=O)c(OC)c1,-16%,/,/,/,9
COc1ccc(-c2noc(CCC(=O)Nc3cccc(C)c3)n2)cc1,?,0,0.28µM*,?,-10
COc1ccc(C(=O)NC(=S)N2CCN(c3ccc([N+](=O)[O-])cc3)CC2)cc1,-18%,4,0.63µM*,0.89µM*,-20
Cc1ccc2nc(NC(=O)CSCC(=O)OCC(=O)c3ccccc3)sc2c1,10%,-1,5µM*,2.2µM*,-5
CC(=O)Nc1ccc(OCC(O)Cn2cncn2)cc1 (stereo unspecified),13%,-1,-2%,-7%,8
Cc1cc([N+](=O)[O-])nn1CC(=O)NNC(=S)Nc1ccc(F)cc1,0%,-4,14µM*,?,-1
CCOC(=O)c1cccc(NC(=O)CCc2nc(-c3ccc(C)cc3)no2)c1,?,1,3.2µM*,-29%,-8
CC(/C=C/c1ccccc1F)=N\NC(=O)c1ccc(Cl)cc1,16%,6,12%,-11%,20
CC(C)(C)c1ccc(S(=O)(=O)N2CCN(CC(=O)NC(=O)NC3CCCCC3)CC2)cc1,?,/,/,/,13
COC(=O)c1c(N)sc(C(=O)NCCc2ccccc2)c1C,?,1,2.5µM*,4.5µM*,-6
Cc1noc(C)c1-c1nccc(N(C)C)n1,/,7,-41%,-18%,/
CN(C)c1nc(NCc2ccccc2)nc(N/N=C/c2ccc(Br)cc2)n1,-2%,0,2.8µM*,13µM*,-13
CCOC(=O)c1nn(-c2ccccc2)c(=O)c2c(NC(C)=O)scc12,-15%,-6,6%,-4%,-6
COc1cccc(CN(C(=O)Cc2c[nH]c3ccccc23)C(C(=O)NC2CCCCC2)c2cccs2)c1 (stereo unspecified),18µM*,-6,11%,0%,-10
CC(C)Cn1c(N)c(C(=O)CSc2ccc3c(c2)OCCO3)c(=O)n(C)c1=O,7.3µM*,-1,?,11µM*,-37
CC(=O)Nc1ccc(C2C(=O)c3ccccc3C2=O)cc1,?,2,1%,-2%,15
CCN(CC)S(=O)(=O)c1cccc(C(=O)N/N=C/c2ccc(O)c(O)c2O)c1,-14%,-41*,-32%,-7%,-12
C=CCn1c(O)c(C2=c3ccccc3=NC2=O)c2ccccc21,-14%,1,4.5µM*,4µM*,18
O=C(/C=C/c1ccccc1Cl)Nc1ccc(Cl)cn1,?,2,?,5%,18
O=S(=O)(/N=C(/c1ccccc1)N1CCOCC1)c1ccc(F)cc1F,?,/,/,/,5
COC(=O)N/N=C/c1ccc(-c2ccc(Cl)cc2Cl)o1,0%,3,21%,-7%,-10
O=C(N/N=C/c1ccccn1)c1cccs1,-8%,-3,7.1µM*,?,10
COCCNC(=S)N(CCc1c(C)[nH]c2ccc(OC)cc12)Cc1ccco1,?,-5,14%,15%,-8
Cc1ccc(N=Cc2c(O)n(-c3nccs3)c(=O)c3ccccc23)cc1,18µM*,-7,2%,-11%,27
COc1ccc(-c2n[nH]c(=S)n2Cc2ccccc2)cc1OC,10%,3,11µM*,?,-5
SMILES,ELG1 repair inh,FBPA coupling cs,RORgamma inh,Gal4-VP16 FLuc,TSHR antag
CCn1c(C)nc2cc(C(=O)N/N=C/c3cccc(OC)c3O)ccc21,?,-3,0.32µM*,0.71µM*,-4
Cc1ccccc1-n1c(C)cc(/C=N/NC(=O)c2ccncc2)c1C,?,-1,2.8µM*,10µM*,5
O=C(C[C@H]1C/C=C\CC[C@H](Cc2ccc(F)cc2)C(=O)O[C@@H](c2ccccc2)CNC1=O)N[C@@H](CO)Cc1ccccc1,9.2µM*,/,/,/,-10
CNC[C@@H](CC1CCCCC1)NC[C@H](CC(C)C)NCCc1cccc(C(F)(F)F)c1,?,0,11µM*,?,3
Cc1[nH]n2c(=O)cc(C(C)C)nc2c1-c1ccccc1,?,3,11µM*,?,3
COc1ccc(N(C(=O)Cc2cccs2)C(C(=O)NC2CCCC2)c2ccncc2)cc1OC (stereo unspecified),5%,2,-1%,-14%,-7
O=C(CCCn1c(=S)[nH]c2ccccc2c1=O)NCCSCc1ccccc1,-25%,10,13µM*,-5%[10 µM],-12
CC1=C(C)CS(=O)N(c2ccc(S(N)(=O)=O)cc2)C1 (stereo unspecified),-8%,-1,3.5µM*,4.5µM*,3
COc1ccc(NC(=O)c2ccc(-c3ccc([N+](=O)[O-])cc3)o2)cc1,10%,-31*,5%,-2%,-1
Cc1cccc(C2=NC(C(F)(F)F)(C(F)(F)F)c3c(n(-c4ccc(F)cc4)c(=O)[nH]c3=O)N2)c1,9.2µM*,-2,?,-30%,-11
CCOC(=O)c1ccc(NC(=O)COc2ccccc2CNCCc2ccccc2)cc1,26µM*,6,?,?,14
CCC1=C2CC[C@H]3C(=O)NC(=O)[C@H]3[C@H]2[C@@]2(Cc3ccccc3)C(=NCC3CC3)OC(=O)N2C1=O,/,0,0%,-2%,/
C=C(C)Cn1c(SCC(=O)N/N=C/c2cccc(O)c2)nc2ccccc2c1=O,21µM*,0,-8%,?,-12
COc1cccc(NC(=O)C(=O)NCCC2CCCCN2S(=O)(=O)c2ccccc2)c1 (stereo unspecified),?,/,/,/,-12
O=C(CCN1C(=O)/C(=C/c2cccs2)SC1=S)NC1=NCCS1,-7%,1,16µM*,?,17
CCOc1cc(NC(=O)CCl)c(OCC)cc1NC(=O)CCl,?,-13,13µM*,20µM*,5
N#CCCn1c(=O)c(-c2cc(F)cc(F)c2)nc2cnc(Oc3cccc(Cl)c3)nc21,/,0,30%,2%,/
COCCCN(C(=O)Cc1coc2cc(C)c(C)cc12)c1c(N)n(Cc2ccccc2)c(=O)[nH]c1=O,7%,/,/,/,9
Cc1n[nH]c(=S)n1Cc1ccccc1,21%,2,-40%,9%,14
CC(=O)Nc1ccc(NC(=O)c2sc3nc4n(c(=O)c3c2C)CCCCC4)cc1,?,0,-10%,-3%,-6
COc1nc(N)c(C#N)c(-c2ccc(N(C)CCC#N)cc2)c1C#N,16µM*,3,17%,1%,-7
CCOC(=O)c1c(C)[nH]c(C(=O)N/N=C\c2ccccc2Cl)c1C,-12%,1,8.9µM*,?,-7
Cc1ccc(C)c(N2CCN(C(=O)c3ccc(CS(=O)Cc4cccc(Cl)c4)o3)CC2)c1 (stereo unspecified),-23%,1,-13%,-7%,5
COc1ccc(CN(C)C(=O)c2cc(S(=O)(=O)N3CCOCC3)ccc2N2CCCC2)cc1,-8%,/,/,/,5
